Data from PubChem BioAssay (NCI).
The panel holds about 79,000 compounds, 15% with a hit somewhere; the sample as a whole holds those more often. The source made the active and inactive calls. No stated cut-off is given here; in the data, active means growth inhibition above about 70%; inactive means the rest.

How the values were obtained:
[1] = NCI Yeast Anticancer Drug Screen. Data for the rad52 strain (AID 147);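 further: 0% = growth of vehicle-treated control cultures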; conditions: S. cerevisiae rad52 mutant growth inhibition, active compounds read high
Method in brief: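 DNA repair-defective yeast; compound exposure; growth scored against vehicle controls.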

[2] = NCI Yeast Anticancer Drug Screen. Data for the rad50EPP+ strain (AID 151);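 further: 0% = growth of vehicle-treated control cultures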; conditions: S. cerevisiae rad50 mutant strain, active compounds read high
Method in brief: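 rad50EPP+ yeast treated with test compounds. Readout: growth vs vehicle control.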

[3] = NCI Yeast Anticancer Drug Screen. Data for the mgt1 strain (AID 153); conditions: S. cerevisiae mgt1 mutant growth inhibition, active compounds read high
Method in brief: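 Growth inhibition relative to vehicle controls was scored for the mgt1 yeast strain after compound exposure.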

[4] = NCI Yeast Anticancer Drug Screen. Data for the rad50 strain (AID 155);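 further: 0% = growth of vehicle-only cultures of the same strain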; conditions: S. cerevisiae rad50 strain growth inhibition, active compounds read high
Method in brief: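 DNA repair mutant yeast, compound exposure, growth read-out; inhibition is taken relative to vehicle.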

[5] = NCI Yeast Anticancer Drug Screen. Data for the mec2-1 strain (AID 157); conditions: S. cerevisiae mec2-1 strain, active compounds read high
Method in brief: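 Growth inhibition is read against vehicle-treated controls after compound exposure of the mec2-1 yeast strain, which is defective in DNA damage repair or cell cycle control.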

[6] = NCI Yeast Anticancer Drug Screen. Data for the rad14 strain (AID 159);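 further: 0% = growth of vehicle-treated control cultures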; conditions: S. cerevisiae rad14 strain growth inhibition, active compounds read high
Method in brief: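 DNA repair-defective yeast, compound-exposed; % growth inhibition derived by comparison with vehicle-treated controls.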

[7] = NCI Yeast Anticancer Drug Screen. Data for the sgs1 mgt1 strain (AID 161);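 further: 0% = growth of cultures given vehicle only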; conditions: S. cerevisiae sgs1 mgt1 strain, active compounds read high
Method in brief: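 Growth of a repair-deficient yeast mutant was monitored after compound treatment and expressed as inhibition relative to vehicle-treated cultures.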

[8] = NCI Yeast Anticancer Drug Screen. Data for the CLN2oe strain (AID 163);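 further: 0% = growth of vehicle-only control cultures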; conditions: S. cerevisiae CLN2oe strain, active compounds read high
Method in brief: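 Compound-treated yeast; growth vs vehicle ctrl = % inhibition. Genetically altered strain (cell-cycle control).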

[9] = NCI Yeast Anticancer Drug Screen. Data for the cln2 rad14 strain (AID 165);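 further: 0% = growth equal to vehicle treated cultures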; conditions: S. cerevisiae cln2 rad14 strain, active compounds read high
Method in brief: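 Growth inhibition, relative to vehicle-treated controls, is the read-out. The test organism is a yeast strain with defined genetic alterations, cln2 rad14.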

[10] = NCI Yeast Anticancer Drug Screen. Data for the bub3 strain (AID 167); conditions: S. cerevisiae bub3 mutant strain, active compounds read high
Method in brief: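 In this screen, a yeast mutant lacking normal mitotic checkpoint function is challenged with compound. Relative growth versus vehicle gives the inhibition value.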

[11] = NCI Yeast Anticancer Drug Screen. Data for the wt2 strain (AID 169);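 further: 0% = growth of vehicle-treated yeast cultures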; conditions: S. cerevisiae wt2 strain growth inhibition, active compounds read high
Method in brief: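 Compound exposure of yeast; growth compared with vehicle controls; inhibition reported.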

[12] = NCI Yeast Anticancer Drug Screen. Data for the mlh1 strain (AID 171);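 further: 0% = growth of vehicle-treated control cultures of the same strain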; conditions: S. cerevisiae mlh1 strain growth inhibition, active compounds read high
Method in brief: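 Compounds are applied to a genetically altered yeast strain, and its growth is compared with that of vehicle-treated cultures to give percent inhibition.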

[13] = NCI Yeast Anticancer Drug Screen. Data for the mlh1 rad18 strain (AID 175); conditions: S. cerevisiae mlh1 rad18 strain growth inhibition, active compounds read high
Method in brief: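 Cells of a genetically altered yeast strain, deficient in DNA damage repair, were treated with compound. Their growth was then compared with that of vehicle-treated cultures to give inhibition.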

[14] = NCI Yeast Anticancer Drug Screen. Data for the rad18 strain (AID 177); conditions: S. cerevisiae rad18 mutant growth inhibition, active compounds read high
Method in brief: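 Compounds are applied to a repair-deficient yeast strain, and growth is compared with that of vehicle-treated cultures to give percent inhibition.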

[15] = at 5.0 µM (retest, dose inferred, filed as 0.5)
[16] = at 50.0 µM (retest, dose inferred, filed as 5.0)

Measured: growth inhibition

O=C(Nc1ccccc1)C(=O)C(C(=O)c1ccccc1)C(c1ccccc1)c1ccccc1 (stereo not drawn)
inactive: [1]; at 1.2 µM 8% | [1]; at 3.7 µM 10% | [1]; at 11.0 µM 15% | [1]; at 33.0 µM 23% | [1]; at 100.0 µM 36% | [2]; at 1.2 µM 0% | [2]; at 3.7 µM 0% | [2]; at 11.0 µM 1% | [2]; at 33.0 µM 2% | [2]; at 100.0 µM -1% | [3]; at 1.2 µM 2% | [3]; at 3.7 µM 1% | [3]; at 11.0 µM 5% | [3]; at 33.0 µM 8% | [3]; at 100.0 µM 42% | [4]; at 1.2 µM 1% | [4]; at 3.7 µM -6% | [4]; [15] 11% | [4]; at 11.0 µM -3% | [4]; at 33.0 µM 26% | [4]; at 100.0 µM 37% | [5]; at 1.2 µM 8% | [5]; at 3.7 µM 7% | [5]; [15] -11% | [5]; at 11.0 µM 10% | [5]; at 33.0 µM 22% | [5]; at 50.0 µM 15.9% | [5]; at 100.0 µM 35% | [6]; at 1.2 µM 3% | [6]; at 3.7 µM 0% | [6]; at 11.0 µM 5% | [6]; at 33.0 µM 18% | [6]; at 100.0 µM 36% | [7]; [15] -5% | [7]; [16] 20% | [7]; at 50.0 µM 29.4% | [8]; at 1.2 µM 5% | [8]; at 3.7 µM 2% | [8]; at 11.0 µM 6% | [8]; at 33.0 µM 24% | [8]; at 100.0 µM 39% | [9]; [15] 5% | [9]; [16] 53% | [9]; at 50.0 µM 41.2% | [10]; at 1.2 µM 2% | [10]; at 3.7 µM 0% | [10]; [15] -2% | [10]; at 11.0 µM 3% | [10]; at 33.0 µM 9% | [10]; [16] 33% | [10]; at 50.0 µM 58.3% | [10]; at 100.0 µM 18% | [11]; at 1.2 µM 1% | [11]; at 3.7 µM 2% | [11]; at 11.0 µM 2% | [11]; at 33.0 µM 12% | [11]; at 100.0 µM 43% | [12]; at 1.2 µM 3% | [12]; at 3.7 µM 2% | [12]; at 11.0 µM 3% | [12]; at 33.0 µM 16% | [12]; at 100.0 µM 31% | [13]; [15] -13% | [14]; at 1.2 µM 7% | [14]; at 3.7 µM 10% | [14]; at 11.0 µM 22% | [14]; at 33.0 µM 41% | [14]; at 100.0 µM 47%
active: [4]; [16] 86% | [4]; at 50.0 µM 82.5% | [5]; [16] 78% | [13]; [16] 74% | [13]; at 50.0 µM 79.8%
